# Many of the other results were omitted from the sample, so hits are more common in it than they were.
# GIRK2 act: Activates human GIRK2-containing potassium channels | P48051 | HEK293 GIRK2/NPY4 cells, thallium flux fluorescence | activation (% efficacy), % for hits at 37.5 µM | 34,000 tested, under 10 active;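 active = primary screen hit, no activity in plain HEK293 cells, and in GIRK2-only cells above 5% efficacy rising with concentration; inactive = the rest, including fluorescent compounds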;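 also: efficacy is normalized control-subtracted fluorescence 15 s after thallium addition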
# GluA2 TARP mod: modulators of AMPA receptor GluA2-stargazin complexes | calls only at 30 µM | O88602+P19491 | 40,000 tested, 3.5% active | HEK293 GluA2+stargazin, membrane potential dye (FDSS), glutamate EC50; hits were called plate by plate, in both directions;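 active = any of four per-well response measures lying three or more SD from its plate-wide compound average, in either direction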
# An asterisk follows results filed as active; i = inactive; · = no result shown; + = active, no number.
SMILES,GIRK2 act,GluA2 TARP mod
O=C(Cc1cccc2ccccc12)N1CCCSCC1CN1CCOCC1 (stereo unspecified),i,·
COC(=O)c1ccc(/C=C2\Oc3cc(OC(=O)N(C)C)ccc3C2=O)cc1,·,i
Cc1ccc(NC(=O)NCC2CCN(C(=O)Oc3ccccc3)CC2)cc1C,i,+
COc1cc(/C=C2\Oc3cc(OC(=O)N(C)C)ccc3C2=O)cc(OC)c1OC,·,i
c1nc(N2CCNCC2)c2cn[nH]c2n1,i,+
COc1cccc(/C=C2\Oc3cc(OC(=O)N(C)C)ccc3C2=O)c1,·,i

# Compound activity: PubChem BioAssay, several laboratories
